This passage reports growth inhibition results from PubChem BioAssay (NCI).

Test [1] is described as follows: NCI Yeast Anticancer Drug Screen. Data for the rad50 strain (AID 155).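 Further: 0% = growth of vehicle-only cultures of the same strain.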 Particulars: S. cerevisiae rad50 strain growth inhibition; at 50.0 µM; active compounds read high. The essentials: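 Compounds were tested on a yeast strain with an engineered DNA damage repair alteration; the reported value is growth inhibition normalised to vehicle treatment.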
Test [2] in a line: NCI Yeast Anticancer Drug Screen. Data for the mec2-1 strain (AID 157). Particulars: S. cerevisiae mec2-1 strain, at 50.0 µM, active compounds read high. The gist of the method: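 Yeast mec2-1 mutant treated with compound. Readout: growth inhibition vs vehicle controls.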
Test [3] in a line: NCI Yeast Anticancer Drug Screen. Data for the sgs1 mgt1 strain (AID 161).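 Further: 0% = growth of cultures given vehicle only.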 Particulars: S. cerevisiae sgs1 mgt1 strain, at 50.0 µM, active compounds read high. The gist of the method: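 Read-out: growth inhibition vs vehicle controls. Cells: mutant yeast strain deficient in DNA damage repair.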
Test [4] in a line: NCI Yeast Anticancer Drug Screen. Data for the cln2 rad14 strain (AID 165).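 Further: 0% = growth equal to vehicle treated cultures.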 The settings on record: S. cerevisiae cln2 rad14 strain, at 50.0 µM, active compounds read high. The essentials:
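cln2 rad14 yeast strain; compound exposure; growth inhibition read vs vehicle controls.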

A short description of test [5]: NCI Yeast Anticancer Drug Screen. Data for the bub3 strain (AID 167). Particulars: S. cerevisiae bub3 mutant strain, at 50.0 µM, active compounds read high. The gist of the method:
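Growth of a checkpoint-deficient yeast mutant is measured after compound exposure. Values represent inhibition relative to vehicle.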

Test [6] in a line: NCI Yeast Anticancer Drug Screen. Data for the mlh1 rad18 strain (AID 175). The settings on record: S. cerevisiae mlh1 rad18 strain growth inhibition; at 50.0 µM; active compounds read high. The gist of the method: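 Yeast w/ defined DNA-repair lesions; compound exposure; growth vs vehicle controls → % inhibition.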

Compounds without any hit were thinned out: in the full panel of roughly 79,000, 15% have a hit. A number with no mark means an inactive call. Activity calls are given as the source filed them. No stated cut-off is given here; in the data, active means growth inhibition above about 70%; inactive means the rest.

As for `COC(=O)N1c2ccccc2[C@@H](O)[C@@H]1OC`, the growth inhibition in test [1] is 14.4%; in test [2] it was 11.7%; in test [3], 7.25%; in test [4], -4.7%; in test [5] it was 11.7%; in test [6] it was -6.6%.
Take `C(=N\N1CCN(/N=C/c2ccc(OCc3ccccc3)cc2)CC1)/c1ccc(OCc2ccccc2)cc1`: the growth inhibition in test [1] was -12.6%; in test [2] it was -3.95%; in test [3], 7.65%; in test [4] it was -19.4%; in test [5], 0.2%; in test [6] it was -16.8%.
As to `C#CCOC(=O)c1ccccc1O`, the growth inhibition is 15.2% in test [1]; 2.8% in test [2]; 17.4% in test [3]; 13.4% in test [4]; 16.9% in test [5]; 12.2% in test [6].
For the molecule `OCc1nc2ccccc2[nH]1`, the growth inhibition in test [1] is 5.6%; in test [2] it was -4.5%; in test [3], -3.55%; in test [4] it was -27.2%; in test [5], 14.1%; in test [6] it was 3.3%.
With `COc1cccc(-c2cc(=O)c3cccc(CC(=O)O)c3o2)c1`, the growth inhibition in test [1] is 5.9%; in test [2], -4.9%; in test [3], -11.6%; in test [4], 2.85%; in test [5], -2.35%; in test [6], -30.9%.
Consider `COc1ccc(Cc2coc3ccccc3c2=O)cc1`, for which the growth inhibition is 13.1% in test [1]; 7.35% in test [2]; 13.7% in test [3]; 4.85% in test [4]; 25.2% in test [5]; 9.4% in test [6].
`COc1ccc(C/C=N/Nc2ccc([N+](=O)[O-])cc2[N+](=O)[O-])cc1OC`: the growth inhibition in test [1] was 1.7%; in test [2], -8.05%; in test [3] it was -2.3%; in test [4], 3.45%; in test [5], -6.3%; in test [6], -0.55%.
`Cc1ccc(OS(=O)(=O)NC(=O)NCc2ccco2)cc1`: the growth inhibition in test [1] is 18.8%; in test [2], 4.9%; in test [3], 7.7%; in test [4], 8.9%; in test [5] it was 3.95%; in test [6] it was 4.35%.
In the case of `COc1cc2nccnc2cc1OC`, the growth inhibition in test [1] is 10.1%; in test [2], 7.05%; in test [3], 3.35%; in test [4], -7.45%; in test [5] it was 6.55%; in test [6] it was 21.2%.
Turning to `COC(=O)c1cc(C)c(C(=O)O)c(C)c1`, the growth inhibition in test [1] was 13%; in test [2], 22.5%; in test [3], 26.6%; in test [4], 16.3%; in test [5], 3.9%; in test [6] it was 14.9%.
`COc1c(OC)c(C(C)C)c2c(c1C(=O)O)C(=O)OC2=O`: the growth inhibition in test [1] was -5.6%; in test [2], 10.9%; in test [3] it was 11.2%; in test [4], -14.9%; in test [5], -7.5%; in test [6] it was -7.75%.
As for `CC12CCC(CC1=O)C2(C)CCC(N)=O` (stereo unspecified), the growth inhibition in test [1] was -1.55%; in test [2], -12%; in test [3] it was 18.2%; in test [4], -11.7%; in test [5], -17.9%; in test [6], -8.8%.
Turning to `Cc1ccc(S(=O)(=O)Oc2cc(-c3ccccc3)nc3ccccc23)cc1`, the growth inhibition in test [1] is 5.35%; in test [2] it was -7.25%; in test [3], 2.95%; in test [4], 11.7%; in test [5], 27.6%; in test [6] it was 9.85%.
Consider `O=C(Nc1ccc(Cl)c(Cl)c1)C(=O)C(C(=O)c1ccccc1-c1ccccc1)C1OC(=O)c2ccccc21` (stereo unspecified), for which the growth inhibition is 20.2% in test [1]; -0.45% in test [2]; 5.85% in test [3]; -50.5% in test [4]; 4.85% in test [5]; -8.9% in test [6].
For `Cc1[nH]c2ccc(-c3ccccc3)cc2c1CC(=O)OC(C)C`, the growth inhibition was 97% (active) in test [1]; 98.5% (active) in test [2]; 98.2% (active) in test [3]; 97.8% (active) in test [4]; 98.2% (active) in test [5]; 98% (active) in test [6].
For the molecule `CCNc1ccc2c(c1)C(=O)c1ccccc1-2`, the growth inhibition in test [1] was 28.9%; in test [2], 7.5%; in test [3], 17.4%; in test [4], 3.6%; in test [5], -4.05%; in test [6], -0.05%.
Consider `[Cl][Eu]([Cl])[Cl]`, for which the growth inhibition in test [1] is 22.4%; in test [2] it was 17.9%; in test [3] it was 24.2%; in test [4], 42.9%; in test [5], 34.2%; in test [6], 19.8%.
As for `Cc1cc(=O)n2[nH]nnc2n1`, the growth inhibition was 10.5% in test [1]; 17.6% in test [2]; 26.4% in test [3]; 13.2% in test [4]; 12.5% in test [5]; 14.2% in test [6].
In the case of `O=C(O)C(=Cc1ccc([N+](=O)[O-])cc1)C(=O)O`, the growth inhibition is 11.1% in test [1]; -21.8% in test [2]; 5.95% in test [3]; -7.35% in test [4]; -0.7% in test [5]; -11.6% in test [6].
`CC(C)=CC1C(C(=O)SCc2cc3c(cc2Br)OCO3)C1(C)C` (stereo unspecified): the growth inhibition in test [1] is 0.95%; in test [2] it was -6.05%; in test [3], -10.2%; in test [4], 6.25%; in test [5], 5.6%; in test [6], 6.5%.
For the molecule `CC12CCC(CC1C(=O)O)C2` (stereo unspecified), the growth inhibition was 19.4% in test [1]; 16.3% in test [2]; 24.9% in test [3]; 22.1% in test [4]; 9.75% in test [5]; 15.3% in test [6].
